# Source: the supplement of paper PMC9694430
# Test system: LOC_OS03G04050-cb001
# Test: thermal shift delta Tm vs DMSO control; higher = stronger stabilization (binding)
# Conditions: 12.5 µM; protein concentration 2 µM
# Outline: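 Compounds dissolved in DMSO were added to purified rice kinase domain constructs, which had been expressed in E. coli, for differential scanning fluorimetry. Each well held 19.5 μl of 2 μM kinase in 100 mM potassium phosphate pH 7.5, 150 mM NaCl, 10% glycerol and 5 × SYPRO Orange. Fluorescence was followed from 25°C to 95°C at a rate of 0.05°C/s. Shifts in Boltzmann-fitted melting temperature are triplicate means relative to DMSO-only protein.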
row,Compound,thermal shift delta Tm [°C]
1,CN1CCN(c2cccc(Nc3nc4c(-c5ccc(S(C)(=O)=O)cc5)cccn4n3)c2)CC1,0.44
2,C[C@@H](NC(=O)c1ncnc(N)c1Cl)c1ncc(C(=O)Nc2cc(C(F)(F)F)c(Cl)cn2)s1,0.36
3,N#CC(=C(/N)Sc1ccccc1N)/C(C#N)=C(\N)Sc1ccccc1N,0.78
4,Cc1cc(Nc2cc(N3CCN(C)CC3)nc(/C=C/c3ccccc3)n2)n[nH]1,0.21
5,OCCn1cc(-c2ccc3c(c2)CC/C3=N\O)c(-c2ccncc2)n1,0.48
6,COc1cc2c(c(OC)c1OC)-c1c(cc3c(c1OC)OCO3)CC(C)C(C)C2 (centres undefined) [Schisandrin B (Sch B)],0.81
7,COc1cc(N2CCN(C)CC2)ccc1Nc1nccc(-c2cn(C)c3cnccc23)n1,0.3
8,CN(c1ccccc1CNc1nc(Nc2ccc3c(c2)CC(=O)N3)ncc1C(F)(F)F)S(C)(=O)=O,0.4
9,CNC(=O)c1ccc(Nc2ncc(C(F)(F)F)c(NCc3nccnc3N(C)S(C)(=O)=O)n2)cc1,0.04
10,O=C(O)c1ccc2c3c1cccc3c(=O)n1c3ccccc3nc21,0.18
11,Cc1nc(Nc2n[nH]c3c2CN(C(=O)N[C@H](CN(C)C)c2ccccc2)C3(C)C)c2sccc2n1,0.62
12,C[C@H]1[C@H](C)CC[C@]2(C(=O)O)CC[C@]3(C)C(=CC[C@@H]4[C@@]5(C)C[C@@H](O)[C@H](O)[C@@](C)(CO)[C@@H]5CC[C@]43C)[C@H]12 [Asiatic Acid],0.11
13,COc1ccc(-c2cc3nccn3c(Nc3ncccc3C(N)=O)n2)cc1OC,0.72
14,O=C(NCc1ccccc1)c1csc(Nc2ccncn2)n1 [Thiazovivin],0.67
